# From PubChem BioAssay (NCATS)
# Unmarked numbers belong to inactive results. Records with an inconclusive call do not appear. The source made the active and inactive calls. Calls follow the shape of the dose curve; as a rule, active = well fitted curve in the direction sought with a large enough effect; inconclusive = small, poorly fitted or top-dose-only effect, or another doubt; inactive = no such curve, though single readings can be large; an effect the other way counts as inactive or inconclusive.
# Key:
# [1] = biological target: Cytochrome P450 3A4 (Homo sapiens) (UniProt P08684); experiment: qHTS Assay for Inhibitors and Substrates of Cytochrome P450 3A4 (AID 884); also: nearly all actives have a fitted effect of over 50% in size; also: potency is read from the fitted curve at half-maximal effect; as to activity change, negative = inhibition: series mostly up to about 57 µM; % is scaled to controls: 0 for no effect and ±100 for the full control effect
# Chain of Cytochrome P450 3A4 (Homo sapiens) (P08684 whole entry, looked up): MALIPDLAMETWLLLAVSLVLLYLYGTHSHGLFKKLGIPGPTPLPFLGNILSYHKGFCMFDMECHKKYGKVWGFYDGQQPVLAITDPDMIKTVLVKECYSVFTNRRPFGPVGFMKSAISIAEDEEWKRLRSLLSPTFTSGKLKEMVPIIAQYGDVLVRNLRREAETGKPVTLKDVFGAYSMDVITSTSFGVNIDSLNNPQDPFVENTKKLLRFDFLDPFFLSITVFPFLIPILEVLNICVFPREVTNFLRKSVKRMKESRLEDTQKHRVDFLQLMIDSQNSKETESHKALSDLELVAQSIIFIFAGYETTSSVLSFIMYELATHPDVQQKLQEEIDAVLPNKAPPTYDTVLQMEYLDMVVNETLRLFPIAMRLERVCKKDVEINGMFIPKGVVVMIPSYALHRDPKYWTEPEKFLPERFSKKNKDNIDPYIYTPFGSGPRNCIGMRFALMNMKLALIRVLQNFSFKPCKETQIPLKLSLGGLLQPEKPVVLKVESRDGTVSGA
# Outline: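 20 nM human CYP3A4 with 25 uM Luciferin-PPXE (at KM) in 200 mM KPO4, preincubated 10 min with compound; NADPH regeneration started a 60 min RT reaction. Luciferin detected by luminescence, normalized to 57 uM ketoconazole as full inhibition.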
# [2] = biological target: Cytochrome P450 3A4 (Homo sapiens) (UniProt P08684); experiment: qHTS Assay for Activators of Cytochrome P450 3A4 (AID 885); also: nearly all actives have a fitted effect of over 65% in size
# Outline: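 20nM CYP3A4 + 25uM Luciferin-PPXE (=KM), 200mM KPO4; cpd 10 min RT; NADPH regen, 60 min RT; stop w/ detection buffer, 20 min; luminescence. Normalized to 57 uM ketoconazole.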
# [3] = biological target: Cytochrome P450 2D6 (Homo sapiens) (UniProt P10635); experiment: qHTS Assay for Inhibitors and Substrates of Cytochrome P450 2D6 (AID 891); also: nearly all actives have a fitted effect of over 60% in size; also: potency is read from the fitted curve at half-maximal effect;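 as to activity change, negative = inhibition: luciferin methyl ether substrate demethylated by CYP2D6 with NADPH regeneration; % is scaled to controls: 0 for no effect and ±100 for the full control effect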
# Chain of Cytochrome P450 2D6 (Homo sapiens) (P10635 whole entry, looked up): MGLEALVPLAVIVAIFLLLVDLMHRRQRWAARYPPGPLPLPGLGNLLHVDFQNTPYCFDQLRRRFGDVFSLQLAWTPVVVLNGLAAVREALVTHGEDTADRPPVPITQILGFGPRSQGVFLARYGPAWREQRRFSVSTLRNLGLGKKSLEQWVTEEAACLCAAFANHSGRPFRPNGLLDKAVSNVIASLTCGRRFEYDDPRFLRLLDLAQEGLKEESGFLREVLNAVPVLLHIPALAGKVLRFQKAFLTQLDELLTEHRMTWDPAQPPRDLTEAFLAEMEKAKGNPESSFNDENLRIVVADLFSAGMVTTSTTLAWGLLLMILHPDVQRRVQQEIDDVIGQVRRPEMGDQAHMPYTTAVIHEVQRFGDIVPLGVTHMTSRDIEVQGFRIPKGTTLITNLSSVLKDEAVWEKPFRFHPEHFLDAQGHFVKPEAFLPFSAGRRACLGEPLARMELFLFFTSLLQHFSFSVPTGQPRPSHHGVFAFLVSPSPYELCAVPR
# Outline: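 Human CYP2D6 (5 nM) with 30 uM Luciferin-ME EGE (at Km) in 100 mM KPO4, compound preincubated 10 min, then NADPH regeneration system for 60 min at room temperature. Luciferin read by luminescence; normalized to 1.43 uM quinidine.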
# [4] = biological target: Cytochrome P450 2C19 (Homo sapiens) (UniProt P33261); experiment: qHTS Assay for Inhibitors and Substrates of Cytochrome P450 2C19 (AID 899); also: nearly all actives have a fitted effect of over 60% in size; also: potency is read from the fitted curve at half-maximal effect
# Chain of Cytochrome P450 2C19 (Homo sapiens) (P33261 whole entry, looked up): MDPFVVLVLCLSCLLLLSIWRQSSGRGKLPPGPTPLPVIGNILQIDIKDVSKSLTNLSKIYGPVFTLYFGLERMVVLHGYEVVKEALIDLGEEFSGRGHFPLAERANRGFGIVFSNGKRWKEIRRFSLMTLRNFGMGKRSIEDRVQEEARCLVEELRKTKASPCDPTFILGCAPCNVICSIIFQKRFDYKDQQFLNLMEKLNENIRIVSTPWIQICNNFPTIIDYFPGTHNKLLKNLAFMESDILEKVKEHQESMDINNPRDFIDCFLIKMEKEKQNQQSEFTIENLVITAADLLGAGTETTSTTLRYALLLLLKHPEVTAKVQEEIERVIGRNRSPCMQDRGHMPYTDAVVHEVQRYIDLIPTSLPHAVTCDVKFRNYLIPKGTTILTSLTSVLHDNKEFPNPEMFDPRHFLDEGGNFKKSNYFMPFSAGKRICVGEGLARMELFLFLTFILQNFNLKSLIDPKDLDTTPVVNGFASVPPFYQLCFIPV
# Outline: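 Signal comes from luciferase acting on luciferin released by CYP2C19-mediated hydroxylation of Luciferin-H EGE, 10uM (KM). Assay mix: 5nM enzyme, 50mM KPO4; 60 min at 37C with NADPH regeneration. Data normalized against 57uM ketoconazole.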
compound,measurement,setting,value
CC(=O)OC[C@H]1O[C@@H](O/N=C(\C)CCC(=O)OC[C@@H]2O[C@H](C#Cc3ccccc3)C=C[C@@H]2Oc2ccc(C)cc2)[C@H](OC(C)=O)[C@@H](OC(C)=O)[C@H]1OC(C)=O,Potency,[1],3.16 µM (active)
same,"activity change, positive = activation",[2],-90.4% [at 11.4 µM]
same,Potency,[3],3.98 µM (active)
CCCNC(=O)OC[C@@H]1O[C@H](CCO/N=C(\C)CCN2CCCc3nc(C)c(C)cc32)C=C[C@@H]1Oc1ccc(OC)cc1,Potency,[1],3.98 µM (active)
same,"activity change, positive = activation",[2],-70.1% [at 11.4 µM]
Cc1ccc(/C=C/C2=CC3(C)CC2(C)C(c2ccc(C)cc2)CC3=O)cc1 (stereo not drawn),Potency,[1],3.98 µM (active)
same,"activity change, positive = activation",[2],-95.3% [at 11.4 µM]
same,Potency,[3],inactive
CCC1=C2CC[C@H]3C(=O)NC(=O)[C@H]3[C@H]2[C@@]2(C)C(=NCCc3c[nH]c4ccccc34)OC(=O)N2C1=O,Potency,[1],12.6 µM (active)
same,Potency,[2],inactive
COc1ccc(O[C@H]2C=C[C@@H](c3ccccc3)O[C@H]2COC(=O)CC/C(C)=N/O[C@@H]2O[C@H](COC(C)=O)[C@H](OC(C)=O)[C@H](OC(C)=O)[C@H]2OC(C)=O)cc1,Potency,[1],5.01 µM (active)
same,"activity change, positive = activation",[2],-91.6% [at 11.4 µM]
same,Potency,[3],3.16 µM (active)
same,Potency,[4],1.58 µM (active)
C/C(CCN1CCCc2nc(C)c(C)cc21)=N\O[C@@H](C)CN1CCCCc2nc(C)c(C)cc21,Potency,[1],3.98 µM (active)
same,"activity change, positive = activation",[2],-69.7% [at 11.4 µM]
COC(=O)[C@@H]1CC[C@H](C)[C@@H](c2ccc(C)cc2)N1C(=O)c1ccc(/C=N\OC[C@@H](C)[C@H](OCc2ccccc2)C(C)C)cc1,Potency,[1],3.98 µM (active)
same,"activity change, positive = activation",[2],-66.5% [at 11.4 µM]
same,Potency,[3],3.98 µM (active)
C/C=C/OC(=O)NC(c1ccccc1)[C@]1(C(C)=O)CCOC1=O (stereo partly drawn),Potency,[1],0.0316 µM (active)
same,"activity change, positive = activation",[2],-81.2% [at 11.4 µM]
same,Potency,[3],inactive
same,Potency,[4],0.158 µM (active)
CCCCCCN(C(=O)CCCCCN1C(=O)NC(c2ccc(-c3ccccc3)cc2)C(C(=O)OCc2ccccc2)=C1C)C(C)C(=O)NCCCC (stereo not drawn),Potency,[1],3.16 µM (active)
same,Potency,[2],inactive
C=C(C)C(O)/C=C/c1ccc(OC)cc1 (stereo not drawn),Potency,[1],5.01 µM (active)
same,"activity change, positive = activation",[2],-85.8% [at 11.4 µM]
same,Potency,[3],inactive
COC(=O)C1=C(C)N(Cc2ccccc2)[C@]23O[C@](C(=O)OC)(C(=O)N2C1c1ccccc1)C1CCCC(=O)C13 (stereo partly drawn),"activity change, negative = inhibition",[1],-22.3% [at 11.4 µM]
same,"activity change, positive = activation",[2],-50.6% [at 11.4 µM]
same,Potency,[3],inactive
same,Potency,[4],inactive
CCC1=C(OC(=O)N(CC)CC)N2C(=O)OC(=NCCc3c[nH]c4ccccc34)[C@]2(C)[C@H]2C1=CC[C@H]1C(=O)N(CC(=O)OC)C(=O)[C@H]12,Potency,[1],2 µM (active)
same,Potency,[2],inactive
CCC1=C(OC(=O)N(CC)CC)N2C(=O)OC(=NCC3CC3)[C@]2(Cc2ccccc2)[C@H]2C1=CC[C@H]1C(=O)NC(=O)[C@H]12,Potency,[1],2 µM (active)
same,Potency,[2],inactive
COc1ccc(/C=C/C2=CC3(C)CC2(C)C(c2ccc(OC)cc2)CC3=O)cc1 (stereo not drawn),Potency,[1],5.01 µM (active)
same,"activity change, positive = activation",[2],-60.7% [at 11.4 µM]
same,Potency,[3],inactive
same,Potency,[4],inactive
CN(C)c1cccc(OC2C=CC(C#Cc3ccccc3)OC2CO)c1 (stereo not drawn),Potency,[1],3.98 µM (active)
same,"activity change, positive = activation",[2],-83.1% [at 11.4 µM]
same,Potency,[3],inactive
Nc1ccccc1C(=O)/C=C\c1ccc2c(c1)OCO2,Potency,[1],3.16 µM (active)
same,"activity change, positive = activation",[2],-84.3% [at 11.4 µM]
same,Potency,[3],3.16 µM (active)
COC(=O)c1cccc(C23CC4(C2)[C@H](CN(Cc2ccc(C(F)(F)F)cc2)[C@@H]4c2ccccc2)C3c2ccccc2)c1 (stereo partly drawn),Potency,[1],12.6 µM (active)
same,Potency,[2],inactive
COc1ccc(C#CC2C=CC(Oc3cc(C)cc(C)c3)C(CO)O2)cc1 (stereo not drawn),Potency,[1],1.58 µM (active)
same,"activity change, positive = activation",[2],-94.5% [at 11.4 µM]
same,Potency,[3],3.98 µM (active)
same,Potency,[4],0.0631 µM (active)
COc1cccc([C@H]2Oc3ccc(OC)cc3/C(=N\O[C@@H]3O[C@H](COC(C)=O)[C@H](OC(C)=O)[C@H](OC(C)=O)[C@H]3OC(C)=O)[C@@H]2O)c1,Potency,[1],3.16 µM (active)
same,"activity change, positive = activation",[2],-77% [at 11.4 µM]
same,Potency,[3],3.16 µM (active)
COC(=O)[C@@H]1C[C@H]2CC[C@H](O)C[C@H]2N1Cc1ccccc1OC(=O)c1cccs1,Potency,[1],2.51 µM (active)
same,Potency,[2],inactive
C/C(CCN1CCCCc2nc(C)c(C)cc21)=N\O[C@@H](C)CN1CCCCc2nc(C)c(C)cc21,Potency,[1],3.98 µM (active)
same,"activity change, positive = activation",[2],-81.7% [at 11.4 µM]
C=CCOC(=O)C(C(C)=O)C(NC(=O)OC)c1cccc(F)c1 (stereo not drawn),Potency,[1],0.0794 µM (active)
same,"activity change, positive = activation",[2],-72.4% [at 11.4 µM]
same,Potency,[3],inactive
same,Potency,[4],0.1 µM (active)
Cc1cc2c(nc1C)CCCCN2C[C@H](C)O/N=C\[C@@H](C)[C@H](OCc1ccccc1)C(C)C,Potency,[1],3.98 µM (active)
same,"activity change, positive = activation",[2],-76.1% [at 11.4 µM]
COC(=O)C[C@@H]1O[C@H]1[C@H](C)[C@@H](OC)C(C)C,Potency,[1],3.98 µM (active)
same,"activity change, positive = activation",[2],-66.6% [at 11.4 µM]
same,Potency,[4],3.98 µM (active)
